EPAC2 antagonist: blocks human EPAC2 exchange factor; AID 720708; EPAC2 GEF exchange of Rap1B-BODIPY-GDP, fluorescence; hit rate 0.18% among 360,000; Q8WZA2; Potency, µM (series often up to 114 µM), hits mostly inhibitors; also: nearly all actives have a fitted effect of over 45% in size
EPAC1 antagonist: EPAC1 (human) antagonism | Potency, µM (series often up to 115 µM), most hits filed as inhibitors | AID 720709 | EPAC1 GEF assay, Rap1b-BODIPY-GDP exchange fluorescence | hit rate 0.14% among 360,000 | O95398; also: nearly all actives have a fitted effect of over 50% in size
EPAC2 ag: agonists of human EPAC2 (RAPGEF4); Potency, µM (doses to about 154 µM), most hits filed as activators; hit rate 0.079% among 360,000; Q8WZA2; EPAC2 activation, biochemical qHTS; response scale: 100% = 6.5 mM cAMP response; AID 720711; also: nearly all actives have a fitted effect of over 50% in size
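Compounds were titrated in qHTS against a Rap1B-BODIPY-GDP (250 nM) complex with EPAC2 (100 nM) and GDP (50 uM). BODIPY-GDP release tracked at 480/540 nm over 30 min at room temperature, normalized to 6.5 mM cAMP.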
EPAC1 ag: activates human EPAC1 exchange factor; EPAC1 agonist qHTS, biochemical assay; response scale: 100% = response to 6.5 mM cAMP; Potency, µM (titrated, usually from 154 µM), hits mostly activators; hit rate 0.073% among 360,000; AID 720707; also: nearly all actives have a fitted effect of over 60% in size
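Compounds were pinned as a concentration titration into mixtures of EPAC1 (100 nM), BODIPY-GDP-loaded Rap1B (250 nM) and GDP (50 uM). After 5 min at room temperature, fluorescence was followed for 30 min; activity was scaled to 6.5 mM cAMP.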
PKM2 activator: PKM2 (human) enzyme activation; AID 1631; hit rate 0.34% among 260,000; purified PKM2, Kinase-Glo ATP luminescence, activation; response scale: 0% is enzyme alone, no compound; Potency, µM (doses to about 57.5 µM), usual class: activators; also: nearly all actives have a fitted effect of over 55% in size
Target sequence (P14618 whole entry, looked up): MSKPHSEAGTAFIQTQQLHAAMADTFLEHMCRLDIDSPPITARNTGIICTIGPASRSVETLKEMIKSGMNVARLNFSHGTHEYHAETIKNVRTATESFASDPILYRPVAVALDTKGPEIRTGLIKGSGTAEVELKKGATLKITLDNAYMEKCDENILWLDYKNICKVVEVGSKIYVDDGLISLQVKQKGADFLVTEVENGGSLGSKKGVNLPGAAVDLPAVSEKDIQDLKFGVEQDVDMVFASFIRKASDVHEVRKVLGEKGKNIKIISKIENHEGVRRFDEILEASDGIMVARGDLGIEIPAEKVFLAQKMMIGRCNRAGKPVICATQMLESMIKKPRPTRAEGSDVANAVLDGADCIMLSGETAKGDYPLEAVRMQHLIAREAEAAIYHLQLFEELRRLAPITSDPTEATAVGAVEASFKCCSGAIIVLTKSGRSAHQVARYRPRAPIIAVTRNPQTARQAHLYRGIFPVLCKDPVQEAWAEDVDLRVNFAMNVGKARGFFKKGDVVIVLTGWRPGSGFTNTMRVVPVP
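Purified hPK-M2 (>95%) run at intermediate activity with 0.1 mM ADP and 0.5 mM PEP in 50 mM imidazole pH 7.2, KCl, MgCl2; 1 h room temperature. ATP formed read by Kinase-Glo luminescence; normalized to uninhibited and no-enzyme controls.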
IL-2 act: IL-2 activation; IL-2 activation reporter assay, cell-based qHTS; stimulated with anti-CD3/CD4/CD28 beads; in transgenic mouse T cells; activation, % (series mostly up to about 46 µM); hit rate 0.065% among 360,000; AID 652025; in the data active = activation above about 50%; inconclusive = mostly about 30% to 49%
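First, unstimulated transgenic mouse T cells were exposed to compound for 60 min. Next, anti-CD3/anti-CD4-coated beads with anti-CD28 were added. Finally, after 18 h at 37 degrees C, EGFP and DsRed were imaged.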
A number is an active result; i = inactive; ? = inconclusive; nt = no result given. Hits are enriched below; roughly 0.64% of the tested compounds scored in any of these assays. Unless noted, calls follow the shape of the dose curve; as a rule, active = well fitted curve in the direction sought with a large enough effect; inconclusive = small, poorly fitted or top-dose-only effect, or another doubt; inactive = no such curve, though single readings can be large; an effect the other way counts as inactive or inconclusive.

SMILES	EPAC2 antagonist	EPAC1 antagonist	EPAC2 ag	EPAC1 ag	PKM2 activator	IL-2 act
C[n+]1c(-c2ccccc2)c2cc(N)ccc2c2ccc(N)cc21	i	i	i	i	i	i
CCCN1[C@H](C(=O)OC)C[C@@H]2CC[C@@H](O)C[C@@H]21	nt	nt	nt	nt	i	nt
Cc1cccc(N=Cc2c(O)n(-c3ccccc3C)c(=O)[nH]c2=O)c1	i	i	i	i	i	i
CCN(CC)c1ccc(N=Cc2c(O)n(CCC3=CCCCC3)c(=O)[nH]c2=O)cc1	56µM	i	?	i	i	i
CCc1nnc(NC(=O)CSc2ccc(-c3ccco3)nn2)s1	i	i	i	i	15.8µM	i
O=C1NC(=O)C(=Cc2ccc(-c3ccccc3[N+](=O)[O-])o2)C(=O)N1	i	?	i	i	17.8µM	i
COc1ccc(NC(=O)CN(C)C(=O)CSC(c2ccccc2)c2ccccc2)cc1	i	i	i	i	nt	i
O=c1[nH]c(=O)n(CCC2=CCCCC2)c(O)c1/C=N/Nc1ccccc1	i	i	i	i	i	i
N#Cc1cc(NC(=O)c2ccc(Cl)cc2)ccc1Sc1ccccc1	?	i	i	i	nt	i
O=[N+]([O-])c1ccc(N2CCCCC2)c2ncccc12	i	i	i	i	i	i
CCOC(=O)[C@]12Cc3cc(Cl)ccc3[C@H]1N(C)C(=O)c1ccccc12	i	i	i	i	nt	i
O=[N+]([O-])c1cc(-c2ccc([As](=O)(O)O)cc2)ccc1[As](=O)(O)O	nt	nt	nt	nt	i	nt
N#CC(C#N)=NNc1ccc(OC(F)(F)F)cc1	nt	nt	nt	nt	i	nt
Nc1ccc2ccc3cccc[n+]3c2c1	i	i	112µM	100µM	i	i
O=[N+]([O-])c1ccc(N2CCCCCC2)c2nonc12	i	i	100µM	100µM	i	i
O=Cc1c(C(=O)O)n(Cc2ccc(Cl)cc2)c2ccccc12	i	i	i	44.7µM	i	i
CN(C)c1ccc(N=Cc2c(O)n(CCC3=CCCCC3)c(=O)[nH]c2=O)cc1	i	i	i	?	i	206
C=CCn1c(-c2ccc([N+](=O)[O-])cc2)n[nH]c1=S	i	?	i	i	i	i
Cn1cccc1/C=C1/C(=O)NC(=S)N(Cc2ccc(F)cc2)C1=O	i	15.8µM	i	i	i	i
COc1ccc(OC)c(N=Cc2c(O)n(Cc3ccccc3)c(=S)[nH]c2=O)c1	i	i	?	i	i	80
C=CCn1c(O)c(C=Nc2ccc(N(CC)CC)cc2)c(=O)[nH]c1=O	i	i	i	i	i	i
O=[N+]([O-])c1ccc(NCc2ccccc2)c2nonc12	i	i	56.2µM	56.2µM	i	i
Cc1ccccc1-n1c(O)c(/C=C/C=Nc2ccccc2)c(=O)[nH]c1=O	i	i	?	89µM	i	i
Brc1nc(-c2ccccc2)nc(-c2ccccc2)c1Br	i	i	i	i	nt	i
COc1cccc(C2[C@H](C)C3(CCN2C)OCCO3)c1 (some centres undefined)	i	?	i	i	i	i
SMILES	EPAC2 antagonist	EPAC1 antagonist	EPAC2 ag	EPAC1 ag	PKM2 activator	IL-2 act
O=[N+]([O-])c1cc([As](=O)(O)c2ccc(O)c([N+](=O)[O-])c2)ccc1O	17.8µM	i	i	i	i	i
CN(N=Cc1ccc([N+](=O)[O-])cc1)c1ccccn1	i	i	i	i	nt	i
Clc1cc(Cl)c(-c2cc(Cl)c(Cl)cc2Cl)cc1Cl	4µM	i	i	i	nt	i
COc1ccc(C(SCC(NC(=O)OCc2ccccc2)C(=O)O)c2ccc(OC)cc2)cc1 (centres undefined)	14µM	i	i	i	nt	i
CCn1c(SCC(=O)Nc2nncs2)nnc1-c1ccco1	i	i	i	i	nt	i
Oc1ccc(Cl)c(Cl)c1	i	i	i	i	nt	i
COc1cc(/C=C/c2nc3ccccc3c(=O)n2-c2cccc(O)c2)ccc1O	i	50µM	i	i	?	i
O=c1cc(C(F)(F)F)c2cc3c4c(c2o1)CCCN4CCC3	i	i	45µM	?	i	i
O=C1NC(=O)N(Cc2ccccc2)C(=O)/C1=C\c1ccco1	i	?	i	i	i	i
CC(=O)N1N=C(c2cccnc2)CC1c1ccccc1O (centres undefined)	i	i	i	i	5.01µM	i
Cc1cccc(N2C(=O)NC(=O)/C(=C\c3cc(C)n(-c4sc5c(c4C#N)CCCC5)c3C)C2=O)c1C	i	35µM	i	i	i	i
O=C(O)C(NC(=O)c1ccccc1)=C(Cl)Cl	i	?	i	i	nt	i
Cn1cccc1/C=C1/C(=O)NC(=O)N(Cc2ccc(F)cc2)C1=O	i	?	i	i	i	i
CC(=NCc1ccc2c(c1)OCO2)c1c(O)n(Cc2ccccc2)c(=O)[nH]c1=O	i	i	i	i	25.1µM	i
